Results filed as inconclusive are left out. Calls of active or inactive are those of the source. Rule for the calls, unless noted: active = hit-call score of the fitted dose curve at least 0.9, where 1 is the maximum; inactive = score below 0.9.
Key:
[1] = molecular target: Estrogen receptor beta (Homo sapiens) (UniProt Q92731); assay: OT_ER_ERbERb_0480: Odyssey Thera (OT) 8-hour HEK293T Protein-Complementation Assay for Estrogen Receptor-beta/-beta Homodimer (AID 2283357; active = hit-call score of the fitted dose curve at least 0.9, where 1 is the maximum;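 note: active means signal gain over DMSO baseline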)
Chain of Estrogen receptor beta (Homo sapiens) (Q92731 whole entry, looked up, the tested form may be a part): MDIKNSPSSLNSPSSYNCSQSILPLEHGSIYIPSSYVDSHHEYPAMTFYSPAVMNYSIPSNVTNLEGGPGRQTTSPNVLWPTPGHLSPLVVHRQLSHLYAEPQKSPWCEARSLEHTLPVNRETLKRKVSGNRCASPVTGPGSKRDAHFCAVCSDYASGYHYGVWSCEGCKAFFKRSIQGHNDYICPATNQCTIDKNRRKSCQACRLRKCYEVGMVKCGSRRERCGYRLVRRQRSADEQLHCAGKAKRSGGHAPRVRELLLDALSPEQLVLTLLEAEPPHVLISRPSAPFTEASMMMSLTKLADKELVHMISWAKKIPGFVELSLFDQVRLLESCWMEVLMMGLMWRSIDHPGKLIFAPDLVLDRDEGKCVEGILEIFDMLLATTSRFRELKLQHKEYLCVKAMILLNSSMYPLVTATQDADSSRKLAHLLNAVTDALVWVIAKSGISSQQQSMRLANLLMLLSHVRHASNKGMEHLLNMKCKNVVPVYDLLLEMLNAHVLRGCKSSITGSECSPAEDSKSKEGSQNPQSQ
Method in brief: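 Fluorescence gain from complemented reporter fragments on ER-beta LBD homodimer in HEK293T was quantified against DMSO controls after 8 h treatment, fixation in 4% formaldehyde and Draq5 staining.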

[2] = BSK_3C_TissueFactor: BioMAP Diversity Plus: 3C Assay for Tissue Factor Biomarker Activity (AID 2282997); conditions: BioMAP 3C HUVEC, tissue factor biomarker readout; actives raise or lower the signal
Method in brief: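 After a 24 h chemical exposure of primary human umbilical vein endothelial cells, Tissue Factor levels were quantified by ELISA.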

[3] = BSK_3C_VCAM1: BioMAP Diversity Plus: 3C Assay for Vascular cell adhesion molecule 1 (VCAM1) Biomarker Activity (AID 2282999); conditions: BioMAP 3C HUVEC, VCAM1 ELISA, cytokine-stimulated; actives raise or lower the signal
Method in brief: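 Vascular primary endothelium (human umbilical vein) was exposed to chemicals and assayed 24 h later. VCAM-1 levels came from ELISA, with DMSO serving as baseline for bidirectional fitting.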

[4] = BSK_3C_Proliferation: Cell Proliferation Assessment in the BioMAP Diversity Plus: 3C Assay (AID 2283006); conditions: primary human endothelial cells (HUVEC);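 for AC50: potency may reflect either rise or fall in cell number versus DMSO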
Method in brief: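 HUVEC, sub-confluent; 48 h chemical exposure; 10% TCA fix, 0.1% SRB stain, A560 total protein. Gain or loss of signal fitted both directions vs DMSO control.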

[5] = read-out: E-selectin (Homo sapiens) (UniProt P16581); assay: BSK_3C_Eselectin: BioMAP Diversity Plus: 3C Assay for Eselectin Biomarker Activity (AID 2283015); conditions: primary human endothelial cells (HUVEC); actives raise or lower the signal
Method in brief: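 ELISA read-out of E-selectin on endothelial monolayers after 24 h chemical treatment. Human umbilical vein primary cells served as the system, with DMSO defining baseline activity for bidirectional fitting.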

[6] = read-out: Interleukin-1 alpha (IL1a), IL1A (gene 3552); assay: BSK_BE3C_IL1a: BioMAP Diversity Plus: BE3C Assay for Interleukin-1 alpha (IL1a) Biomarker Activity (AID 2283016); conditions: primary human bronchial epithelial cells; actives raise or lower the signal
Method in brief: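 ELISA read-out of IL-1a from human lung bronchial epithelial primary cells, 24 h post-dose. Gain or loss of signal fitted relative to DMSO negative control.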

[7] = read-out: Monocyte Chemoattractant Protein-1 (MCP1), CCL2 (gene 6347); assay: BSK_3C_MCP1: BioMAP Diversity Plus: 3C Assay for Monocyte Chemoattractant Protein-1 (MCP1) Biomarker Activity (AID 2283017); conditions: primary human endothelial cells (HUVEC); actives raise or lower the signal
Method in brief: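 ELISA read-out of MCP-1 from human umbilical vein endothelial cell cultures harvested 24 h post-dosing. Gain or loss of signal was fitted relative to DMSO.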

[8] = read-out: Interleukin-8 (IL8), CXCL8 (gene 3576); assay: BSK_3C_IL8: BioMAP Diversity Plus: 3C Assay for Interleukin-8 (IL8) Biomarker Activity (AID 2283020); conditions: primary human endothelial cells (HUVEC); actives raise or lower the signal
Method in brief: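 HUVEC, 3C stimulation; 24 h compound exposure; IL-8 read by ELISA; gain or loss of signal fitted relative to DMSO control.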

[9] = BSK_3C_SRB: Viability Assessment in the BioMAP Diversity Plus: 3C Assay (AID 2283023); conditions: primary human endothelial cells (HUVEC);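 note: fitted both ways against DMSO so a hit may be signal rise or drop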
Method in brief: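 Absorbance at 560 nm of sulforhodamine B-stained (0.1%) total protein served as a cytotoxicity readout in human umbilical vein endothelial cells, 24 h after chemical treatment. Signal was fitted bidirectionally relative to DMSO.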

[10] = read-out: Matrix Metallopeptidase 1 (MMP1), MMP1 (gene 4312); assay: BSK_BE3C_MMP1: BioMAP Diversity Plus: BE3C Assay for Matrix Metallopeptidase 1 (MMP1) Biomarker Activity (AID 2283024); conditions: primary human bronchial epithelial cells; actives raise or lower the signal
Method in brief: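 ELISA read-out of MMP1 in human lung bronchial epithelial primary cultures, 24 h post-dose; bidirectional curve fit vs DMSO baseline, gain or loss of signal scored.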

[11] = read-out: Pselectin, SELP (gene 6403); assay: BSK_4H_Pselectin: BioMAP Diversity Plus: 4H Assay for Pselectin Biomarker Activity (AID 2283026); conditions: primary human endothelial cells (HUVEC); actives raise or lower the signal
Method in brief: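 HUVEC, 24 h chemical exposure; P-selectin read by ELISA. Bidirectional curve fit vs DMSO baseline; gain or loss of signal scored.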

[12] = BSK_4H_SRB: Viability Assessment in the BioMAP Diversity Plus: 4H Assay (AID 2283027); conditions: primary human endothelial cells (HUVEC);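 note: cells exposed to compound for 24 h before staining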;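 for AC50: curves fitted both ways versus DMSO so AC50 may be loss or gain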
Method in brief: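 Cytotoxicity readout: sulforhodamine B (0.1%) staining of total protein after 10% TCA fixation, measured at 560 nm in human umbilical vein endothelium at 24 h. DMSO set the baseline; fitting was bidirectional.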

[13] = read-out: Collagen III, COL3A1 (gene 1281); assay: BSK_hDFCGF_CollagenIII: BioMAP Diversity Plus: hDFCGF Assay for Collagen III Biomarker Activity (AID 2283056); conditions: primary human foreskin fibroblasts; actives raise or lower the signal
Method in brief: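 ELISA read-out of collagen III from human skin fibroblast cultures sampled 24 h post-dosing. Values were derived by bidirectional fitting relative to the DMSO vehicle control.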

[14] = read-out: Macrophage colony-stimulating factor (MCSF), CSF1 (gene 1435); assay: BSK_hDFCGF_MCSF: BioMAP Diversity Plus: hDFCGF Assay for Macrophage colony-stimulating factor (MCSF) Biomarker Activity (AID 2283060); conditions: primary human foreskin fibroblasts; actives raise or lower the signal
Method in brief: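 Primary human foreskin fibroblasts dosed with chemical; 24 h later, M-CSF quantified by ELISA; curves fitted in both directions vs DMSO negative control.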

[15] = read-out: Interleukin-1 alpha (IL1a), IL1A (gene 3552); assay: BSK_KF3CT_IL1a: BioMAP Diversity Plus: KF3CT Assay for Interleukin-1 alpha (IL1a) Biomarker Activity (AID 2283070); conditions: primary human keratinocytes with fibroblasts; actives raise or lower the signal
Method in brief: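 Readout is IL-1a level by ELISA, compared bidirectionally with DMSO as baseline. Cells: human keratinocytes co-cultured with foreskin fibroblasts, harvested 24 h post-dose.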

[16] = read-out: Matrix Metallopeptidase 9 (MMP9), MMP9 (gene 4318); assay: BSK_KF3CT_MMP9: BioMAP Diversity Plus: KF3CT Assay for Matrix Metallopeptidase 9 (MMP9) Biomarker Activity (AID 2283074); conditions: primary human keratinocytes with fibroblasts; actives raise or lower the signal;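 for AC50: MMP9 protein level quantified by ELISA in the co-culture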
Method in brief: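 Values come from bidirectional fitting relative to DMSO of MMP-9 levels, which were measured by ELISA. Measurements were taken 24 h after chemical dosing of a keratinocyte and foreskin fibroblast co-culture.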

[17] = read-out: Interleukin-1 alpha (IL1a), IL1A (gene 3552); assay: BSK_LPS_IL1a: BioMAP Diversity Plus: LPS Assay for Interleukin-1 alpha (IL1a) Biomarker Activity (AID 2283080); conditions: primary human HUVEC with PBMC; actives raise or lower the signal
Method in brief: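 ELISA read-out of IL-1 alpha from a human primary vascular co-culture (endothelium plus PBMC) under LPS, sampled 24 hours post-dosing. Activity was fitted in both directions relative to DMSO controls.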

[18] = BSK_LPS_PGE2: BioMAP Diversity Plus: LPS Assay for Prostaglandin E2 (PGE2) Biomarker Activity (AID 2283082); conditions: primary human HUVEC with PBMC; actives raise or lower the signal;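 for AC50: secreted prostaglandin E2 measured by ELISA in LPS-stimulated co-culture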
Method in brief: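 ELISA read-out of PGE2 from human umbilical vein endothelial cells co-cultured with peripheral blood mononuclear cells under LPS, 24 h post-dose. Gain or loss of signal scored relative to DMSO baseline.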

[19] = read-out: Tumor necrosis factor (Homo sapiens) (UniProt P01375); assay: BSK_LPS_TNFa: BioMAP Diversity Plus: LPS Assay for Tumour Necrosis Factor alpha (TNFa) Biomarker Activity (AID 2283085); conditions: primary human HUVEC with PBMC; actives raise or lower the signal;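 for AC50: TNFa protein level quantified by ELISA in the co-culture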
Method in brief: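 HUVEC/PBMC co-culture, LPS-stimulated; 24 h post-dose; TNFa by ELISA; gain or loss of signal fitted bidirectionally vs DMSO baseline.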

[20] = BSK_SAg_PBMCCytotoxicity: PBMC Cytotoxicity Assessment in the BioMAP Diversity Plus: SAg Assay (AID 2283093); conditions: primary human HUVEC with PBMC;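 note: PBMC viability measured as Alamar Blue reduction fluorescence at 546/580 nm; fitted both ways against DMSO so a hit may be loss or gain of signal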;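 for AC50: PBMC superantigen activated with SEB plus TSST-1 one hour after compound addition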
Method in brief: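 Alamar Blue reduction (6 h, 546/580 nm) reports PBMC cytotoxicity after 90 h superantigen activation (SEB, TSST-1; 20 ng/mL final each) with 1 h compound pre-treatment. Gain or loss of signal fitted versus DMSO.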

Measured: AC50

Chain of Tumor necrosis factor (Homo sapiens) (P01375 whole entry, looked up): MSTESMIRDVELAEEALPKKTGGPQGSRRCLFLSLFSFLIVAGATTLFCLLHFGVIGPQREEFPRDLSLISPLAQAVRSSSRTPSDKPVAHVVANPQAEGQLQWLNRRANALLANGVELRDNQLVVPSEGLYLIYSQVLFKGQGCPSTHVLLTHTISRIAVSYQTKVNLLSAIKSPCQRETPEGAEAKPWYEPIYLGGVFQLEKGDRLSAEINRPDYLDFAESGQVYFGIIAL
Chain of E-selectin (Homo sapiens) (P16581 whole entry, looked up): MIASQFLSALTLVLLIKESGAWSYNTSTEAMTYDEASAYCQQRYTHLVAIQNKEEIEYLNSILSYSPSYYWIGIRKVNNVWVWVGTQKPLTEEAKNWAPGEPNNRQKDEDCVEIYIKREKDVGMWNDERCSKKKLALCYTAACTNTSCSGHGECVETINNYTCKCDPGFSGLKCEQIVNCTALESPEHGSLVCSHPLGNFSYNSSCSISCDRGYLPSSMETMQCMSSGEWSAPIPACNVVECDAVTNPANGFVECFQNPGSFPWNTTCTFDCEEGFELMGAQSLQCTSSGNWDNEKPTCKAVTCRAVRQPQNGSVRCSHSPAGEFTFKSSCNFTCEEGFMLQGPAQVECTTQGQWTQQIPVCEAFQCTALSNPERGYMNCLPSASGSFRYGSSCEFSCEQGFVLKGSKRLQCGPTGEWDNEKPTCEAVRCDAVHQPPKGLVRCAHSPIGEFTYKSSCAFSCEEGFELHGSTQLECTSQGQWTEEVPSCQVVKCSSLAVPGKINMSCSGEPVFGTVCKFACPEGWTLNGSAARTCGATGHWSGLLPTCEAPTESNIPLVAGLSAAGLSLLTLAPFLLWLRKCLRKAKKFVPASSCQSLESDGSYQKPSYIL

CCC1CCC(=O)O1 (configuration not stated)
inactive: [1]

CCOC(=O)C1OC1(C)c1ccccc1 (configuration not stated)
inactive: [1]

O=P(O)(Oc1ccccc1)Oc1ccccc1
inactive: [1]

O=S(=O)(c1ccccc1)c1ccccc1
inactive: [2] | [3] | [4] | [5] | [6] | [7] | [8] | [9] | [10] | [11] | [12] | [13] | [14] | [15] | [16] | [17] | [18] | [19] | [20]

CC(C)CCCCCCCOP(=O)(Oc1ccccc1)Oc1ccccc1
active: [2] 9.9 µM | [3] 11.2 µM | [4] 10.1 µM | [5] 20 µM | [6] 5.34 µM | [7] 10.7 µM | [8] 20 µM | [9] 9.85 µM | [11] 15.1 µM | [12] 20 µM | [13] 5.29 µM | [14] 8.47 µM | [15] 11.3 µM | [16] 11.2 µM | [17] 27.3 µM | [18] 13.6 µM | [19] 30.4 µM | [20] 31 µM
inactive: [10]

CC(=O)C=Cc1ccccc1
inactive: [1]

CN(C)C(=O)C(c1ccccc1)c1ccccc1
inactive: [1]

CC(C)(C)C(=O)CCl
inactive: [6] | [7] | [8] | [9] | [10] | [11] | [12] | [13] | [14] | [15] | [16] | [18] | [19]
active: [2] 20 µM | [3] 20 µM | [4] 16.9 µM | [5] 20 µM | [17] 33.9 µM | [20] 9.22 µM

C=CCN(CC=C)C(=O)C(Cl)Cl
inactive: [2] | [3] | [4] | [5] | [6] | [7] | [8] | [9] | [10] | [11] | [12] | [13] | [14] | [15] | [16] | [17] | [18] | [19] | [20] | [1]

CCOP(=O)(OCC)OCC
inactive: [1]

O=C(CCl)c1ccccc1
active: [2] 5.4 µM | [3] 3.06 µM | [4] 6.81 µM | [5] 6.97 µM | [6] 32.6 µM | [7] 7.4 µM | [8] 10.9 µM | [9] 20 µM | [11] 3.29 µM | [12] 14.3 µM | [13] 4.85 µM | [14] 5.84 µM | [15] 28.4 µM | [16] 18 µM | [17] 3.72 µM | [18] 5.38 µM | [19] 4.58 µM | [20] 4.68 µM
inactive: [10]

CC(C)(c1cc(Cl)c(O)c(Cl)c1)c1cc(Cl)c(O)c(Cl)c1
inactive: [1]
active: [2] 24.2 µM | [3] 13.4 µM | [4] 15.2 µM | [5] 12 µM | [6] 5.29 µM | [7] 12.3 µM | [8] 20 µM | [9] 9.54 µM | [10] 9.58 µM | [11] 27.8 µM | [12] 29 µM | [13] 29.6 µM | [14] 12.2 µM | [15] 9.44 µM | [16] 8.32 µM | [17] 31.5 µM | [18] 22.9 µM | [19] 31.4 µM | [20] 36.3 µM

O=P1(NCCCl)OCCCN1CCCl (configuration not stated)
inactive: [2] | [3] | [4] | [5] | [6] | [7] | [8] | [9] | [10] | [11] | [12] | [13] | [14] | [15] | [16] | [17] | [18] | [19] | [20]

O=C(O)CCl
inactive: [1]
